The values that follow come from PubChem BioAssay (EPA / NIEHS).

Molecules are shown by their SMILES. A structure can be active in one record and inactive in another. The source made the active and inactive calls. How the source made its calls: active means hit-call score of the fitted dose curve at least 0.9, where 1 is the maximum; inactive means score below 0.9.

In the first experiment the target is Bile acid receptor (Homo sapiens) (UniProt Q96RI1). In words: ATG_IR1_CIS: Attagene CIS-FACTORIAL HepG2 Assay for human Nuclear Receptor Subfamily 1 Group H Member 4 (NR1H4), IR1 submotif (AID 2282946). As to conditions: IR1 reporter transcription, actives raise or lower the signal. In outline: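 Transient MRTU transfection, HepG2; 24 h dosing; RNA → RT-PCR → 6-FAM primer extension → HpaI digest → capillary electrophoresis fluorescence. Gain/loss of signal fitted relative to DMSO.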
Bile acid receptor (Homo sapiens), sequence (Q96RI1 whole entry, looked up): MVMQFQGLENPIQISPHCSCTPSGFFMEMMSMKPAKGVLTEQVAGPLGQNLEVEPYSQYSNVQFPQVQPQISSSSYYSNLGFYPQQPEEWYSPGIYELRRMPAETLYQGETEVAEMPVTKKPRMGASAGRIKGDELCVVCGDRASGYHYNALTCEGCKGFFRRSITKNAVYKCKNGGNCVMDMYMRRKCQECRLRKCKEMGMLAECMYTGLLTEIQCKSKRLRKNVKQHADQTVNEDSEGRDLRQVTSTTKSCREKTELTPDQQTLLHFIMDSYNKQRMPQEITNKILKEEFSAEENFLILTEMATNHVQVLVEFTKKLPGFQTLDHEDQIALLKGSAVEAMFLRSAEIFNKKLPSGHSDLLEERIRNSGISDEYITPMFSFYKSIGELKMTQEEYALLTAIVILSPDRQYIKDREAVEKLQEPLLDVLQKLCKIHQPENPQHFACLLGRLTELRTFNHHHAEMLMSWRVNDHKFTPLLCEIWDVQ
Turning to `ClC(Cl)(Cl)c1ccccc1`, the compound was classed as inactive.
On the same count and under the same terms, the value for `O=C(O)C1C(C(=O)O)C2(Cl)C(Cl)=C(Cl)C1(Cl)C2(Cl)Cl` (stereo not drawn) was “inactive”; that for `OCC1CO1` (stereo not drawn) was “inactive”; that for `CCCCN(CCCC)N=O` was “inactive”.
Still for that read-out and setting: the value for `CCN(CC)c1ccccc1` was “inactive”; that for `CCOP(=S)(OCC)SCS(=O)(=O)CC` was “inactive”; that for `O=C(CBr)OCc1ccccc1` was “inactive”.
As to `CCCCc1ccc(O)cc1`, the compound was classed as inactive.
Same read-out and setting: for `Nc1ccc(Sc2ccc(N)cc2)cc1` the value was “inactive”.
Turning to `CC1=C(C(=O)Nc2ccccc2)S(=O)(=O)CCO1`, the AC50 is 58.6 µM (active).
With `NNC(N)=S`, the compound was called inactive.
The same measure, in the same setting: for `Cc1ccc([N+](=O)[O-])cc1C` the value was “inactive”.

Tested on in another experiment: not listed separately
In words: ATG_GRE_CIS: Attagene CIS-FACTORIAL HepG2 Assay for human Glucocorticoid Response Elements (GRE) (AID 2282947). The following applies: HepG2 GRE cis-reporter, Attagene multiplex mRNA; actives raise or lower the signal. In outline:
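HepG2 cells transiently transfected with multiple cis-promoter reporter units measure endogenous TF activity; 24 h compound exposure. Reporter mRNA quantified by RT-PCR, FAM labelling, HpaI digestion and capillary electrophoresis; bidirectional fit vs DMSO baseline.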
As to `ClC(Cl)(Cl)c1ccccc1`, the result was inactive.
Consider `CCCCN(CCCC)SN(C)C(=O)Oc1cccc2c1OC(C)(C)C2`, for which the result was inactive.
Same read-out and setting: for `O=C(O)C1C(C(=O)O)C2(Cl)C(Cl)=C(Cl)C1(Cl)C2(Cl)Cl` (stereo not drawn) the value was “inactive”; for `CCCCOCCOP(=O)(OCCOCCCC)OCCOCCCC`, “inactive”.
Consider `CN(C)C(=O)Cl`, for which the compound was classed as inactive.
Same read-out and setting: the value for `O=C(O)C(Cl)Cl` was “inactive”; that for `CCOS(=O)(=O)OCC` was “inactive”.
Take `OCC1CO1` (stereo not drawn): the result was inactive.
On the same count and under the same terms, for `CCCCN(CCCC)N=O` the value was “inactive”; for `CSC(C)(C)C=NO`, “inactive”; for `CCCCCCCc1ccc(O)cc1`, “inactive”.
On the same count and under the same terms, the value for `CCN(CC)c1ccccc1` was “inactive”; that for `Nc1cc2c3c(c1)C(c1ccccc1)=N[C@@H](NC(=O)c1cccnc1)C(=O)N3CC2` was “inactive”.
The same measure, in the same setting: the value for `Nc1ccc(Cl)cc1` was “inactive”; that for `CC(Cl)(Cl)C(=O)O` was “inactive”; that for `CCOP(=S)(OCC)SCS(=O)(=O)CC` was “inactive”.
In the case of `CCOC(=O)c1ccccc1C(=O)OCC`, the result was inactive.
The same measure, in the same setting: for `O=C(CBr)OCc1ccccc1` the value was “inactive”; for `c1ccc(OP(Oc2ccccc2)Oc2ccccc2)cc1`, “inactive”; for `O=[N+]([O-])c1ccccc1`, “inactive”.
The same measure, in the same setting: the value for `CCCCc1ccc(O)cc1` was “inactive”.
Still for that read-out and setting: for `[N-]=[N+]=[N-]` the value was “inactive”; for `ClC(Cl)c1ccccc1`, “inactive”.
As for `Nc1ccc(Sc2ccc(N)cc2)cc1`, the compound was called inactive.
Consider `CC1=C(C(=O)Nc2ccccc2)S(=O)(=O)CCO1`, for which the result was inactive.
Same read-out and setting: the value for `CC(Cc1ccc(OCC(=O)O)cc1)NCC(O)c1csc(C(F)(F)F)n1` (stereo not drawn) was “inactive”; that for `NNC(N)=S` was “inactive”; that for `c1cc2c3c(cccc3c1)CC2` was “inactive”.

Tested on in the next experiment: not listed separately
In words: ATG_ISRE_CIS: Attagene CIS-FACTORIAL HepG2 Assay for human Interferon Regulatory Factor 1 (IRF1) binding to an Interferon-Stimulated Response Element (ISRE) (AID 2282948). The following applies: HepG2 ISRE cis-reporter (Attagene), mRNA transcription readout; actives raise or lower the signal. In outline: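 HepG2 cells transiently transfected with multiplexed cis-promoter reporter units; after 24 h compound exposure, reporter mRNA quantified by RT-PCR, FAM labelling, HpaI digestion and capillary electrophoresis. Bidirectional fit versus DMSO baseline.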
On to `ClC(Cl)(Cl)c1ccccc1`, for which the outcome was inactive.
For `CCOP(=S)(Oc1ccc([N+](=O)[O-])cc1)c1ccccc1` (stereo not drawn), the result was inactive.
Turning to `CCCCN(CCCC)SN(C)C(=O)Oc1cccc2c1OC(C)(C)C2`, the compound was classed as inactive.
With `Nc1ccc2ccccc2c1`, the outcome was inactive.
Still for that read-out and setting: the value for `O=C(O)C1C(C(=O)O)C2(Cl)C(Cl)=C(Cl)C1(Cl)C2(Cl)Cl` (stereo not drawn) was “inactive”; that for `Cc1cccc(N)c1` was “inactive”.
`CCCCOCCOP(=O)(OCCOCCCC)OCCOCCCC`: the AC50 is 24.7 µM (active) and the outcome was inactive.
As to `CN(C)C(=O)Cl`, the outcome was inactive.
The same measure, in the same setting: the value for `O=C(O)C(Cl)Cl` was “inactive”; that for `CCOS(=O)(=O)OCC` was “inactive”; that for `OCC1CO1` (stereo not drawn) was “inactive”.
Still for that read-out and setting: for `CCCCN(CCCC)N=O` the value was “inactive”; for `CSC(C)(C)C=NO`, “inactive”; for `CCCCCCCc1ccc(O)cc1`, “inactive”.
As for `CCN(CC)c1ccccc1`, the outcome was inactive.
Still for that read-out and setting: the value for `Nc1cc2c3c(c1)C(c1ccccc1)=N[C@@H](NC(=O)c1cccnc1)C(=O)N3CC2` was “inactive”; that for `O=C(O)CF` was “inactive”.
In the case of `Nc1ccc(Cl)cc1`, the result was inactive.
Still for that read-out and setting: for `CC(Cl)(Cl)C(=O)O` the value was “inactive”.
For `CCOP(=S)(OCC)SCS(=O)(=O)CC`, the outcome was inactive.
In the case of `CCOC(=O)c1ccccc1C(=O)OCC`, the compound was called inactive.
In the case of `CCC1(c2ccccc2)C(=O)N=C(O)NC1=O` (stereo not drawn), the compound was classed as inactive.
On the same count and under the same terms, the value for `O=C(CBr)OCc1ccccc1` was “inactive”; that for `Cc1ccc(O)cc1C` was “inactive”.
On the same count and under the same terms, the value for `c1ccc(OP(Oc2ccccc2)Oc2ccccc2)cc1` was “inactive”.
In the case of `O=[N+]([O-])c1ccccc1`, the outcome was inactive.
Still for that read-out and setting: the value for `CCCCc1ccc(O)cc1` was “inactive”.
Still for that read-out and setting: the value for `COCCOCCO` was “inactive”; that for `[N-]=[N+]=[N-]` was “inactive”; that for `ClC(Cl)c1ccccc1` was “inactive”.
`Nc1ccc(Sc2ccc(N)cc2)cc1`: the compound was called inactive.
Same read-out and setting: the value for `CCCN(CCC)c1c([N+](=O)[O-])cc(C(C)C)cc1[N+](=O)[O-]` was “inactive”.
Take `CC1=C(C(=O)Nc2ccccc2)S(=O)(=O)CCO1`: the AC50 is 30.2 µM (active).
As for `CC(Cc1ccc(OCC(=O)O)cc1)NCC(O)c1csc(C(F)(F)F)n1` (stereo not drawn), the outcome was inactive.
Regarding `NNC(N)=S`, the result was inactive.
In the case of `c1cc2c3c(cccc3c1)CC2`, the result was inactive.
Same read-out and setting: the value for `c1ccc2c(c1)Nc1ccccc1S2` was “inactive”; that for `Cc1ccc([N+](=O)[O-])cc1C` was “inactive”.
Still for that read-out and setting: for `CC(C)(C)c1ccc(O)cc1` the value was “inactive”.

Tested on in a further experiment: not listed separately
Nature of the experiment: ATG_M_32_CIS: Attagene CIS-FACTORIAL HepG2 Assay for M32 Transcription Factor (Internal Marker) (AID 2282949).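 Further: background control marker of the multiplexed CIS panel rather than a real target.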 The following applies: HepG2 Attagene cis-factorial M32 reporter, mRNA; actives raise or lower the signal. In outline:
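Internal background marker read-out: RT-PCR/capillary electrophoresis fluorescence of reporter transcripts from transiently transfected HepG2 cells after 24 h chemical exposure. Activity fitted bidirectionally relative to DMSO negative control.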
For `CCOP(=S)(Oc1ccc([N+](=O)[O-])cc1)c1ccccc1` (stereo not drawn), the outcome was inactive.
As for `CCCCN(CCCC)SN(C)C(=O)Oc1cccc2c1OC(C)(C)C2`, the call was inactive.
On the same count and under the same terms, for `CSC(C)(C)C=NO` the value was “inactive”.
On to `CCCCCCCc1ccc(O)cc1`, for which the compound was called inactive.
Turning to `Nc1cc2c3c(c1)C(c1ccccc1)=N[C@@H](NC(=O)c1cccnc1)C(=O)N3CC2`, the compound was called inactive.
Turning to `O=C(O)CF`, the compound was classed as inactive.
On to `CC(Cl)(Cl)C(=O)O`, for which the call was inactive.
Take `CCC1(c2ccccc2)C(=O)N=C(O)NC1=O` (stereo not drawn): the compound was called inactive.
The same measure, in the same setting: the value for `Cc1ccc(O)cc1C` was “inactive”; that for `c1ccc(OP(Oc2ccccc2)Oc2ccccc2)cc1` was “inactive”; that for `COCCOCCO` was “inactive”.
Still for that read-out and setting: for `ClC(Cl)c1ccccc1` the value was “inactive”.
The same measure, in the same setting: for `CCCN(CCC)c1c([N+](=O)[O-])cc(C(C)C)cc1[N+](=O)[O-]` the value was “inactive”.
Consider `CC(Cc1ccc(OCC(=O)O)cc1)NCC(O)c1csc(C(F)(F)F)n1` (stereo not drawn), for which the outcome was inactive.
Same read-out and setting: the value for `c1cc2c3c(cccc3c1)CC2` was “inactive”.
Turning to `c1ccc2c(c1)Nc1ccccc1S2`, the compound was called inactive.
Same read-out and setting: the value for `Cc1ccc([N+](=O)[O-])cc1C` was “inactive”.
For `CC(C)(C)c1ccc(O)cc1`, the outcome was inactive.

The term AC50 denotes the concentration giving half of the maximal activity seen.
